Screening results: PubChem BioAssay, Broad Institute
Sampled rows, rich in hits. Any-hit rate of the full collection: about 6.8%.
T cruzi growth-1: inhibitors of T. cruzi proliferation; inhibition, % at 8.34 µM; T. cruzi beta-gal in NIH3T3, GalScreen luminescence, 90 h; 77,000 tested, 5.9% active; AID 624255;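 active = mean inhibition above about 93%, with at least 55% of replicates each passing it, limit read from the data, passing the limit was not always enough; inconclusive = only one of those two conditions holds; inactive = neither condition holds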
Pf Dd2 growth: blocks growth of Plasmodium falciparum Dd2 parasites. AID 1159554. activity change, % at 10 µM. 94,000 tested, 2.3% active. P. falciparum Dd2 growth, SYBR Green, 72 h; hits give low values; in the data active = activity change below about -80%; inconclusive = no clear call, values can overlap the other calls
C diff HTS: inhibitors of Clostridium difficile growth | Clostridium difficile clinical isolate growth, OD600, 24 h; hits give low values | growth activity, negative = inhibition, % at 16 µg/mL (by protocol) | 86,000 tested, 0.25% active | AID 1259249;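 active = mean growth activity at or below -80% and every replicate also at or below -80%; inconclusive = mean at or below -80% but some replicate above -80%; inactive = mean growth activity above -80%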;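 also: 0% = DMSO wells and -100% = levofloxacin 16 µg/mL wells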
T cruzi growth-2: inhibitors of T. cruzi proliferation; shares compounds with T cruzi growth-1; T. cruzi beta-gal in NIH3T3, GalScreen luminescence, 90 h; inhibition, % at 8.35 µM; 5,600 tested, 72% active;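 active = mean replicate inhibition above about 95% and at least 55% of replicates individually reaching it, limit read from the data; inconclusive = only one of the two criteria is met; inactive = neither criterion is met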
T cruzi growth-3: Trypanosoma cruzi proliferation inhibition; shares compounds with T cruzi growth-1; T. cruzi beta-gal in NIH3T3, GalScreen luminescence, 90 h; inhibition, % at 2.09 µM; 5,600 tested, 21% active; AID 651740;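 active = mean inhibition above about 95%, with at least 55% of replicates also reaching it, limit read from the data; inconclusive = meets just one of the two conditions; inactive = meets neither condition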;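 also: plate controls were neutral control median for no effect and positive control median for full effect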
3T3 cytotox: NIH/3T3 (mouse) viability loss | shares compounds with T cruzi growth-1 | NIH/3T3 viability, CellTiter-Glo ATP luminescence, 90 h | cytotoxicity (signal decrease), % at 8.35 µM | 5,600 tested, 14% active;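 active = mean signal decrease across replicates above about 35% based on untreated-well scatter, with enough replicates individually passing, limit read from the data; inconclusive = no rule stated though some were filed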;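 also: 0% = median of neutral control wells and 100% = median of positive control wells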
NIH3T3 tox 2: NIH/3T3 (mouse) viability loss. 5,600 tested, 56% active. inhibition, % at 24.9 µM. shares compounds with T cruzi growth-1. NIH/3T3 viability, CellTiter-Glo ATP luminescence, 90 h;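 active = mean loss of cell viability signal at or above a set limit, and enough replicates individually reaching it; inconclusive = meets only the mean limit or only the replicate share; inactive = meets neither condition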;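 also: 0% = median of neutral control wells and 100% = median of positive control wells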
Starred values were filed as active, the others as inactive; u = inconclusive; x = no result shown.

SMILES	T cruzi growth-1	Pf Dd2 growth	C diff HTS	T cruzi growth-2	T cruzi growth-3	3T3 cytotox	NIH3T3 tox 2
OC[C@@H]1[C@H](c2ccc(-c3ccc(F)cc3)cc2)[C@H]2CN(Cc3ccccn3)CCCCN12	99*	-21	-8	107*	92	31	108*
CCCNC(=O)N1[C@H](CNC(C)=O)[C@@H](c2ccc(-c3ccccc3)cc2)[C@@H]1CO	110*	-2	-1	29	-29	-8	14
COc1ccc(-c2ccc([C@H]3[C@@H](C#N)N(C(=O)NC(C)C)[C@H]3CO)cc2)cc1	98*	-80	6	105*	109*	12	34*
CCC(=O)N1C[C@H](C)[C@@H](OC)CN(C)C(=O)c2cc(NC(=O)NC(C)C)ccc2OC[C@@H]1C	1	20	-4	x	x	x	x
C[C@@H]1CN([C@H](C)CO)S(=O)(=O)c2ccc(C#CC3CC3)cc2O[C@@H]1CN(C)CC1CC1	105	-37	x	x	x	x	x
Cc1ccc(-c2cnc3c(c2)C(=O)N([C@@H](C)CO)C[C@H](C)[C@H](CN(C)C(=O)c2ccc(F)cc2)O3)cc1	89	-72	x	x	x	x	x
C[C@@H]1CCCCO[C@@H](CN(C)CC2CC2)[C@@H](C)CN([C@H](C)CO)C(=O)c2cc(NS(=O)(=O)c3ccc(Cl)cc3)ccc2O1	28	-62	-2	x	x	x	x
CCCNC(=O)N(C)C[C@H]1Oc2cc(-c3ccncc3)ccc2S(=O)(=O)N([C@@H](C)CO)C[C@@H]1C	97*	-30	0	u	13	-17	u
CS(=O)(=O)N1[C@H](CO)[C@@H](c2ccc(C#CC3CCCCC3)cc2)[C@@H]1C#N	93	-44	-3	x	x	x	x
C[C@@H]1CCCCO[C@@H](CN(C)Cc2ccc(Cl)c(Cl)c2)[C@@H](C)CN([C@H](C)CO)C(=O)c2cc(NC(=O)c3ccncc3)ccc2O1	92	-18	15	x	x	x	x
OC[C@@H]1[C@@H](c2ccc(C#Cc3ccccc3)cc2)[C@H]2CN(Cc3cncnc3)CCCCN12	70	-32	1	x	x	x	x
C[C@H](CO)N1C[C@H](C)[C@H](CN(C)C(=O)Nc2cccc3ccccc23)OCCCC[C@H](C)Oc2ccc(NC(=O)c3ccccc3)cc2C1=O	71	-46	-4	x	x	x	x
COc1ccc(C#Cc2ccc3c(c2)O[C@H](CN(C)C)[C@@H](C)CN([C@@H](C)CO)S3(=O)=O)cc1	u	-51	1	109*	77	15	103*
C[C@@H]1CN([C@H](C)CO)S(=O)(=O)c2ccc(C#Cc3ccccc3F)cc2O[C@H]1CN(C)C(=O)Cc1cccnc1	36	-78	2	x	x	x	x
Cc1ccc(S(=O)(=O)N2C[C@H](O)COC[C@@H]3O[C@@H](CC(=O)N[C@H]4CCN(Cc5ccccc5)C4)CC[C@H]32)cc1	-35	-20	x	x	x	x	x
C[C@H](CO)N1C[C@H](C)[C@@H](CN(C)C(=O)Nc2ccc(-c3ccccc3)cc2)OCc2ccccc2-c2ccccc2C1=O	x	-40	82	x	x	x	x
COc1ccc2c3c([nH]c2c1)[C@@H](CO)N(Cc1ccccc1)CC31CN(S(=O)(=O)c2ccc(C)cc2)C1	x	-54	-8	x	x	x	x
C[C@@H]1CN([C@@H](C)CO)S(=O)(=O)c2ccc(-c3ccccc3)cc2O[C@H]1CN(C)Cc1ccccc1	84	-66	12	x	x	x	x
CCC(=O)N1CCCCN2[C@H](CO)[C@@H](c3ccc(C#CCOC)cc3)[C@@H]2C1	100*	0	-6	1	22	-2	14
CO[C@@H]1CN(C)C(=O)c2cc(NC(=O)Nc3ccccc3F)ccc2OC[C@H](C)N(Cc2ccccc2C(=O)O)C[C@@H]1C	x	40	x	x	x	x	x
C[C@@H]1CN([C@@H](C)CO)C(=O)c2cc(NC(=O)Cc3ccccc3)ccc2O[C@H]1CN(C)Cc1ccc(C(F)(F)F)cc1	u	-21	-5	101*	65	17	60*
C[C@@H]1CN([C@@H](C)CO)C(=O)c2cc(NC(=O)Nc3cccc4ccccc34)ccc2O[C@@H](C)CCCCO[C@H]1CN(C)Cc1ccc(Cl)c(Cl)c1	122*	-35	-18	107*	106*	24	8
O=C(C[C@@H]1C[C@H]2c3cc(NC(=O)c4ccc5c(c4)OCO5)ccc3O[C@H]2[C@@H](CO)O1)NCc1ccc(Oc2ccccc2)cc1	120*	4	-3	75	6	45*	94*
C[C@H]1CN([C@@H](C)CO)S(=O)(=O)c2ccc(C#CCN(C)C)cc2O[C@@H]1CN(C)Cc1ccc2c(c1)OCO2	107*	-37	4	107*	88	29	106*
O=C(C[C@H]1CC[C@@H]2[C@H](COC[C@H](O)CN2Cc2ccc3c(c2)OCO3)O1)Nc1ccc(-c2ccccc2)cc1	112*	-14	81	106*	35	5	50*
SMILES	T cruzi growth-1	Pf Dd2 growth	C diff HTS	T cruzi growth-2	T cruzi growth-3	3T3 cytotox	NIH3T3 tox 2
O=C(Nc1ccccc1F)N1CCCCN2[C@H](CO)[C@H](c3ccc(/C=C/c4ccccc4)cc3)[C@@H]2C1	116*	-3	0	96*	113*	45*	58*
O=C(C[C@H]1C[C@H]2c3cc(NC(=O)Cc4ccncc4)ccc3O[C@H]2[C@H](CO)O1)NCc1cccc(F)c1	10	-41	2	x	x	x	x
C[C@H]1CCCCO[C@H](CN(C)Cc2ccc(Cl)c(Cl)c2)[C@@H](C)CN([C@@H](C)CO)C(=O)c2cc(NC(=O)CCC(F)(F)F)ccc2O1	54	-65	-12	x	x	x	x
N#Cc1ccc(-c2ccc3c(c2)[C@@H]2[C@@H](CCN2Cc2ccc4c(c2)OCO4)[C@@H](CO)N3)cc1	101*	-63	-102*	105*	102*	30	106*
C[C@H]1CN([C@@H](C)CO)C(=O)Cc2cc(NC(=O)c3ccncc3)ccc2O[C@H]1CN(C)Cc1ccc(C(=O)Nc2ccccc2N)cc1	78	-45	-4	x	x	x	x
COc1ccc2c3c(n(C)c2c1)[C@H](CO)N(C(=O)C1CC1)CC31CCN(Cc2cccc(F)c2)CC1	x	-72	9	x	x	x	x
